MITF primary: human MITF inhibition, primary screen; AID 1259374; AlphaScreen MITF homodimerization, bead proximity signal; 650,000 tested, 0.91% active; inhibition, % at 2.6 µM; O75030; in the data active means inhibition above about 50%;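 further: 0% = vehicle wells with protein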
TEAD-YAP block: TEAD-YAP interaction inhibition. HEK-TIYL cells, TEAD-Gal4/YAP UAS-luciferase luminescence. 640,000 tested, 1.4% active. inhibition, % at 9.12 µM; in the data active means inhibition above about 32%;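 further: 0% = median of test compound wells and 100% = reference inhibitor wells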
GPR151 ag: human GPR151 activation | PathHunter beta-arrestin GPR151 cells, luminescence | Q8TDV0 | AID 1508602 | activation, % at 11.2 µM | 650,000 tested, 1% active; in the data active means activation above about 4.9%;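 further: 0% = median of compound wells and 100% = cells with positive control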
FBW7 activator: human FBW7 E3 ligase activation, primary screen; 650,000 tested, 0.13% active; AID 1259310; Q969H0; AlphaScreen FBW7–phospho-cyclin E peptide binding, activator screen; normalized activity (activation), % at 26.1 µM; in the data active means normalized activity above about 1.9%;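 further: purified mutant Fbw7 with reduced substrate affinity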
Target sequence (Q969H0 whole entry, looked up): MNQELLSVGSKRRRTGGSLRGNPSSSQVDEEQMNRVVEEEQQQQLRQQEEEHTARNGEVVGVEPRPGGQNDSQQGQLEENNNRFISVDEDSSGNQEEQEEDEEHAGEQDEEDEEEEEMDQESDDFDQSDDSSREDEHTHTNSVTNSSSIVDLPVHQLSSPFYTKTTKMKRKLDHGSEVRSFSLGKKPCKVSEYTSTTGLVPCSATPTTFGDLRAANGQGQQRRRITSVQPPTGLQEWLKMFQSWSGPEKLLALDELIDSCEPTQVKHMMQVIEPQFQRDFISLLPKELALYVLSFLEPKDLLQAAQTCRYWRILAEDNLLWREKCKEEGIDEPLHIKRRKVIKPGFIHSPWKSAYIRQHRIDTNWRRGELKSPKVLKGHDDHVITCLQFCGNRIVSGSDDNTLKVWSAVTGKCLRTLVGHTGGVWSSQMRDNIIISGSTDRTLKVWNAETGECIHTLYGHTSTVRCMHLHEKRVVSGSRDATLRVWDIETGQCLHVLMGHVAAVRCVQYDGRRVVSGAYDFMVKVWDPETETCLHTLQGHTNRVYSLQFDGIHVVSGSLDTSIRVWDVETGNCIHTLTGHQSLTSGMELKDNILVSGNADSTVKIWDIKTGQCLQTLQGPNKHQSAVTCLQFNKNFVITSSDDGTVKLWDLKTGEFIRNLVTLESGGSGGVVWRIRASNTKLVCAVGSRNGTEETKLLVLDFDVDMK
* marks the source's active call; other numbers are inactive results. An excerpt weighted towards active compounds, which were near 3.5% of everything screened.

SMILES	MITF primary	TEAD-YAP block	GPR151 ag	FBW7 activator
C(=C\c1ccc2c(c1)OCCO2)/c1ccc2c(c1)OCCO2	19	97*	-10	1
COc1ccccc1CC(=O)Nc1cc(OC)c(OC)cc1C(=O)O	20	12	0	1
Cc1ccc(Nc2nc(NCc3ccccc3)c3ccccc3n2)cc1	5	36*	0	0
COc1ccc(-c2nc(NCCO)c3ncn(-c4ccsc4)c3n2)cc1	3	61*	1	0
CC(C)CC(NC(=O)c1ccccc1)C(=O)OCC(=O)c1ccccc1 (centres undefined)	-11	-9	1	0
COc1cc([N+](=O)[O-])cc2c1NC(c1ccncc1)C1CC=CC21 (centres undefined)	-3	-6	1	0
CCOC(=O)c1[nH]c(C)c(C(=O)Nc2ccccc2OCC)c1C	-9	58*	0	0
Cc1ccc(C(=O)CSc2nnc(C3CC3)n2C)cc1	7	-12	0	0
Cc1ccc(C(C)C)c(OCC(=O)N/N=C/c2ccc(O)c(O)c2)c1	0	47*	1	0
CC1(C)CC(=O)c2c(oc3c(Cl)cc(NS(=O)(=O)c4ccccc4)cc23)C1	10	13	1	0
Cc1ccc(S(=O)(=O)Oc2ccccc2/C=N/N=C(N)N)cc1	2	10	-1	0
C=CCOC(=O)C1=C(C)N=C2SC(CC)C(=O)N2C1c1cccc([N+](=O)[O-])c1 (centres undefined)	-14	8	3	0
Cn1cc(-c2ccc3cnc(Nc4ccc(-n5cnc(N6CCOCC6)n5)cc4)nc3c2C2CC2)cn1	3	81*	-1	0
CC[C@@H](Cn1ncc2ccccc2c1=O)NC(=O)Cn1nc(C)c2ccccc2c1=O	-4	-4	0	0
CN(C)c1ncc(/C=C2/C(=O)NC(=O)N(Cc3ccco3)C2=O)cn1	79*	-7	1	0
Cc1ccc(/C=N/NC(=O)c2cc(Br)ccc2OC(C)C)o1	-17	46*	-2	0
COc1ccc(-n2ncc3c(Nc4ccccc4SC)ncnc32)cc1	-2	55*	1	0
CNc1cc(N2CCN(C(=O)Cc3ccccc3)CC2)ccc1[N+](=O)[O-]	-4	-5	-1	0
CCN(CC)c1ccc(/C=c2/sc3nc4ccccc4n3c2=O)cc1	16	46*	0	0
COc1ccc(S(=O)(=O)Nc2nnc(C(F)(F)F)s2)cc1	-3	-6	-1	0
NS(=O)(=O)c1ccc(CCNc2ncnc3sc(-c4ccccc4)cc23)cc1	1	42*	-2	0
Cc1ccc(OCCNc2cc(N3CCCC3)ccc2[N+](=O)[O-])cc1C	-7	10	-1	0
O=C(CSc1nc(=O)n(CCO)c2c1CCCC2)N1CCN(c2ccccc2)CC1	-4	-3	-1	0
COc1ccc(-c2nnc3n2N=C(c2ccc4c(c2)OCCO4)CS3)cc1	7	46*	-1	0
O=C(NC1CC1)c1csc(N2CCN(Cc3ccc4c(c3)OCO4)CC2)n1	2	-8	-1	0
SMILES	MITF primary	TEAD-YAP block	GPR151 ag	FBW7 activator
CSc1ccc(C2Nc3ccccc3NC3=C2C(=O)CCC3)cc1 (centres undefined)	-2	-15	1	0
COc1cccc(/C=C2\SC(N3CCCC3)=NC2=O)c1OC	6	8	0	0
Oc1ccc(-c2cn3ccsc3n2)cc1	12	73*	-2	0
COc1cc(-c2cnc3[nH]c(=O)n([C@@H](C)c4ccccc4)c3n2)cc(OC)c1OC	-6	-17	0	-1
CC[n+]1c(/C=C2\Sc3ccccc3N2CCO)ccc2cc(OC)ccc21	3	70*	2	-1
CCOC(CNC(=O)c1cn(C)c(=O)c2ccccc12)OCC	4	7	-2	0
CN(C)CCCN(CCCN(C)C)Cc1cccc(Oc2ccccc2)c1	24	-4	1	0
CC1CN(C(=O)NC2CC(=O)N(c3ccc(F)cc3)C2)CC(C)O1 (centres undefined)	-10	6	1	0
Cc1cccc(NC(c2ccccn2)c2ccc3ccc(C)nc3c2O)n1 (centres undefined)	15	49*	2	0
CC(=O)CN1C(=O)C(=O)c2cc(Br)ccc21	24	10	0	0
COc1ccc(C(=O)Nn2c(SCc3cccc(Br)c3)nc3ccccc3c2=O)cc1	0	52*	0	0
S=C(NCCN1CCOCC1)Nc1cccc2cnccc12	-11	-8	0	0
O=S1(=O)CCC(NC(=S)Nc2ccc(OC(F)F)cc2)C1 (centres undefined)	-8	41*	0	0
CCOC(=O)Cn1cc(/C=C2/C(=O)NC(=S)N(Cc3ccco3)C2=O)c2ccccc21	64*	2	-1	-1
COc1cccc(C(=O)N2CCC3(CC2)CC3C(=O)Nc2ccccc2)c1OC (centres undefined)	2	9	0	0
O=C(Nc1ccc2oc(-c3ccc(I)cc3)nc2c1)c1ccc2c(c1)OCCO2	-10	-17	-1	0
CCOC(=O)c1sc2ncnc(Nc3ccc(C)cc3C)c2c1C	4	55*	0	0
Clc1ccc(-n2ncc3c(N4CCCCC4)ncnc32)cc1	-10	96*	-1	0
O=c1c(-c2ccc(Br)cc2)coc2cc(O)cc(O)c12	13	-19	0	1
COc1ccc(CC(=O)Nc2ccc(-c3nnc(-c4ccccc4)o3)cc2)cc1OC	22	-16	-1	0
Nc1c(-c2ccccc2)cnc2c(-c3ccc(Cl)cc3)cnn12	6	-22	-2	1
COc1cc(NC(=O)c2ccc3nc(-c4ccc(N5CCN(C)CC5)cc4)sc3c2)cc(OC)c1OC	11	62*	-2	0
COc1ccc(-n2nc3cc(C)c(NC(=O)c4ccc(-c5cccc([N+](=O)[O-])c5)o4)cc3n2)cc1	-2	-9	1	0
CCCC1=NN2C(=N)/C(=C/c3cc(Br)c(OCCOc4ccccc4OC)c(OCC)c3)C(=O)N=C2S1	2	-3	0	0
CCOc1ccc2[nH]c(=O)c(CN(CCO)C(=O)c3cccc(OC)c3)cc2c1	9	-3	0	0
SMILES	MITF primary	TEAD-YAP block	GPR151 ag	FBW7 activator
Nc1ccc(-c2cnc3ccc(NC4CCOCC4)nn23)cc1	15	3	0	0
CCOC(=O)C1=C(N)n2c(s/c(=C/c3ccccc3)c2=O)=C(C(=O)OCC)C1c1ccccc1 (centres undefined)	-6	-9	-2	0
CCOc1ccc(NC(=S)c2ccccn2)cc1	24	75*	-8	-1
Cc1cc(OCC(=O)Nc2c(C)nn(Cc3ccc(F)cc3)c2C)ccc1[N+](=O)[O-]	10	54*	0	0
O=C(Nn1c(=S)[nH]c2ccccc2c1=O)c1ccccc1	-11	-15	0	0
CC(C)Oc1ccc(C2CC(=O)NC3=C2C(=O)CCC3)cc1 (centres undefined)	7	8	1	0
COc1cc([N+](=O)[O-])ccc1NC(=S)NC(C)c1ccc2c(c1)OCO2 (centres undefined)	8	4	0	0
O=C(NCc1ccco1)c1ccc(N2CC3CC(C2)c2cccc(=O)n2C3)c(NC(=O)c2ccncc2)c1 (centres undefined)	2	45*	0	0
COc1ccc(CN2CCC(C(=O)NCC(C)C)CC2)c(OC)c1	17	6	-1	0

Bioassay records deposited in PubChem BioAssay by The Scripps Research Institute Molecular Screening Center.
